In the library only some 3.3% were active in any assay of this set; here they are far more common.
Gli-Sufu block = Gli-Sufu pathway antagonists, primary screen, luciferase luminescence, Sufu-KO-LIGHT cells, uHTS; inhibition, % at 5 µM; hit rate 0.74% among 340,000; Sufu-KO-LIGHT fibroblasts, Gli luciferase reporter luminescence;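 active = inhibition above about 55%, limit read from the data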
Jurkat NFkB inh = inhibitors of induced NF-kB luciferase reporter, primary screen, TCR NF-kB activation inhibitor project, cell-based, luminescence, uHTS | Jurkat, PMA/ionomycin-induced NF-kB luciferase reporter | hit rate 0.53% among 330,000 | AID 435003, 2010 | inhibition, % at 4 µM; in the data active = inhibition above about 50%
697 NFkB inh = inhibitors of PMA/ionomycin-induced NF-kB reporter, 697 cells, primary screen, B-cell NF-kB inhibitor project, cell-based, luminescence, uHTS. 697 B-cell NF-kB luciferase reporter, 16 h. inhibition, % at 4 µM. hit rate 0.33% among 330,000. AID 435022, 2010; in the data active = inhibition above about 35%
esBAF inh = Bmi1 luciferase reporter increase in mESCs, primary screen, esBAF inhibitor project, mouse ES cells, Bmi1 luciferase knock-in, single point; 24 h; 100% = twice the neutral-well signal; reporter increase, % at 12.5 µM; hit rate 2% among 350,000; in the data active = activation above about 40%; inconclusive = no clear call, values can overlap the other calls;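 also: a rise in the Bmi1 reporter signal indicates esBAF inhibition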
SMARCA2 act = SMARCA2 (BRM) function activators, primary screen, cell-based, luminescence, high throughput. activation, % at 9.1 µM. MG213 cells, MMTV-luciferase reporter, dexamethasone, overnight. AID 652017, 2013. hit rate 1% among 370,000; in the data active = activation above about 7.8%
esBAF Ring1 qPCR = Ring1 mRNA increase in mouse ESCs, confirmation, esBAF inhibitor project, cell-based, mouse ESC, RT-qPCR, cherry-pick; shares compounds with esBAF inh; mouse ESC E14, Ring1 mRNA RT-qPCR fold change; fold change at 33 µM; 550 tested, under 10 active;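 active = Ring1 gene expression raised more than 2-fold over untreated cells in both replicates at either tested dose; inconclusive = only one replicate above 2-fold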;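 also: Ring1 transcript normalised to actin housekeeping signal by TaqMan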
Fgf4 repress = Fgf4 mRNA decrease in mouse ESCs, confirmation, esBAF inhibitor project, cell-based, mouse ESC, RT-qPCR, cherry-pick; shares compounds with esBAF inh; mouse ESC E14, Fgf4 mRNA qPCR fold change; stronger effect = lower value; Fgf4 expression fold change at 33 µM; hit rate 4% among 550; AID 743177, 2013;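 active = Fgf4 expression under 0.8 fold of control in both repeat measurements at one or both tested doses; inconclusive = under 0.8 fold in just a single repeat measurement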;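 also: Fgf4 transcript normalised to actin in duplex TaqMan qPCR; cells exposed to compound for 24 h before lysis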
esBAF Bmi1 qPCR = esBAF inhibition via Bmi1 de-repression, confirmation, cell-based, RT-qPCR, mouse ESC, single point, cherry-pick; AID 743180, 2013; 550 tested, under 10 active; fold change at 33 µM; mouse ESE14 ES cells, Bmi1 mRNA qPCR fold; stronger effect = higher value; shares compounds with esBAF inh;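 active = Bmi1 expression fold change above 6 at either tested concentration, seen in replicate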
A549 tox SP = A549 cell cytotoxicity, cytotoxicity control, plate reader, single point, cherry-pick | 550 tested, under 10 active | shares compounds with esBAF inh | cell viability change % (negative = cytotoxic), % at 25 µM, hits read low | AID 743188, 2013; call rule not given here
HepG2 tox SP = HepG2 cell cytotoxicity, cytotoxicity control, plate reader, single point, cherry-pick; activity change, negative = inhibition, % at 25 µM; hit rate 4% among 550; stronger effect = lower value; shares compounds with esBAF inh; in the data active = activity change below about -50%
HEK293 tox SP = HEK293 cell cytotoxicity, cytotoxicity control, plate reader, single point, cherry-pick; hit rate 3% among 550; shares compounds with esBAF inh; activity change, negative = inhibition, % at 25 µM, hits read low; in the data active = activity change below about -38%, passing the limit was not always enough
A number is an active result; i = inactive; ? = inconclusive; nt = no result shown.

SMILES	Gli-Sufu block	Jurkat NFkB inh	697 NFkB inh	esBAF inh	SMARCA2 act	esBAF Ring1 qPCR	Fgf4 repress	esBAF Bmi1 qPCR	A549 tox SP	HepG2 tox SP	HEK293 tox SP
Cc1noc(C)c1S(=O)(=O)Nc1ccc2c(c1)C(=O)N([C@H](C)CO)C[C@@H](C)[C@@H](CN(C)S(=O)(=O)c1cn(C)cn1)O2	nt	nt	nt	i	nt	nt	nt	nt	nt	nt	nt
CCCOc1ccc(NC(=O)C2CC(=O)N/C(=N/N=C(C)/C=C/c3ccc(N(C)C)cc3)S2)cc1 (configuration not stated)	i	i	i	59.3	9.3	i	i	i	i	i	i
Fc1ccc(CSc2ccc(-c3cccs3)nn2)cc1	i	i	i	69.2	i	i	?	i	i	i	i
COc1ccc2c(c1OC)C(=O)N1c3ccccc3SC21 (configuration not stated)	i	i	i	78	i	i	i	i	i	i	i
CO[C@H]1CN(C)C(=O)c2cc(NS(=O)(=O)c3ccccc3)ccc2OC[C@@H](C)N(Cc2ccccn2)C[C@H]1C	nt	nt	nt	i	nt	nt	nt	nt	nt	nt	nt
Cc1ccc(/C=C(\C#N)C(=O)Nc2c(C)cccc2C)s1	i	i	i	i	i	nt	nt	nt	nt	nt	nt
Cn1ccc2c(-c3ccc(C(=O)O)cc3)cc3c(c21)C1CCC3C1 (configuration not stated)	nt	nt	nt	66.0	i	i	i	i	i	i	i
CCn1c(C)nc2cc(C(=O)NN=Cc3ccccc3OC(F)F)ccc21	i	i	i	79.4	i	i	i	i	i	i	i
COc1ccc(NC(=O)N(C)C[C@@H]2OCc3ccccc3-c3c(n(C)c4ccccc34)C(=O)N([C@@H](C)CO)C[C@H]2C)cc1	nt	nt	nt	i	nt	nt	nt	nt	nt	nt	nt
Cc1noc(C)c1NC(=O)Nc1ccc2c(c1)C(=O)N([C@H](C)CO)C[C@H](C)[C@H](CN(C)Cc1ccc(C(F)(F)F)cc1)OCCCC[C@@H](C)O2	nt	nt	nt	i	nt	nt	nt	nt	nt	nt	nt
O=C(O)c1ccc2c(c1)C(=O)N(CCc1c[nH]c3ccccc13)C2=O	i	i	i	47	i	i	i	i	i	i	i
C[C@H]1CN([C@@H](C)CO)C(=O)c2cc(C#CCc3ccccc3)cnc2O[C@H]1CN(C)C(=O)C1CC1	nt	nt	nt	i	nt	nt	nt	nt	nt	nt	nt
COc1ccc(NC(=O)N(C)C[C@H]2Oc3ccc(NC(=O)Cn4cnnn4)cc3C(=O)N([C@@H](C)CO)C[C@H]2C)cc1	nt	nt	nt	i	nt	nt	nt	nt	nt	nt	nt
CCN(CC)CCCNC(=S)N(Cc1cccnc1)Cc1cc2cc(C)cc(C)c2[nH]c1=O	i	i	i	nt	i	nt	nt	nt	nt	nt	nt
Cc1cccc(-c2noc(CCC(=O)N3CCN(c4cc(C)ccc4C)CC3)n2)c1	i	nt	i	63	i	i	i	i	i	i	i
CCCNC(=O)C[C@@H]1C[C@H]2c3cc(NS(=O)(=O)c4ccccc4)ccc3O[C@H]2[C@@H](CO)O1	nt	nt	nt	i	nt	nt	nt	nt	nt	nt	nt
COc1ccc(-c2cc3ccccc3s2)cc1[C@H]1[C@H]2C=CC[C@@H](C)[C@@H]2C(=O)N1Cc1ccccc1	i	i	i	50	i	i	i	i	i	i	i
CO[C@H]1CN(C)C(=O)c2cc(NC(=O)Nc3cccc(Cl)c3)ccc2OC[C@H](C)NC[C@H]1C	nt	nt	nt	i	nt	nt	nt	nt	nt	nt	nt
COc1cccc(OCc2cc(C(=O)N(C)Cc3nc4ccccc4[nH]3)no2)c1	i	i	i	69	i	i	?	i	i	i	i
O=C(Nc1ccc(Nc2ccccc2)cc1)Nc1ccccc1Cl	i	i	i	70	i	i	i	i	i	i	i
Cc1ccc(C)c(OCc2nc3ccccc3[nH]2)c1	i	i	i	66.3	i	i	i	i	i	i	i
Cc1ccc(C2=NN(C(=O)CSc3nc4ncc(Cl)cc4[nH]3)C(c3ccco3)C2)cc1 (configuration not stated)	i	i	i	nt	i	nt	nt	nt	nt	nt	nt
C=C1C(=O)[C@]23C[C@H]1CCC2[C@@]1(C)C(C[C@@H]3O)[C@](C)(C(=O)OC)CC[C@@H]1OC(C)=O (some centres not stated)	nt	nt	nt	i	i	nt	nt	nt	nt	nt	nt
Cc1cc(C)c(C)c(C(=O)CSc2nnc(-c3ccc4[nH]c(C)c(C)c4c3)o2)c1C	i	i	i	nt	i	nt	nt	nt	nt	nt	nt
Cn1c2nc3ccccc3c-2nc2ccccc21	nt	nt	nt	54	i	i	i	6.4	i	i	i
SMILES	Gli-Sufu block	Jurkat NFkB inh	697 NFkB inh	esBAF inh	SMARCA2 act	esBAF Ring1 qPCR	Fgf4 repress	esBAF Bmi1 qPCR	A549 tox SP	HepG2 tox SP	HEK293 tox SP
N#Cc1ccc(Nc2nc(-c3ccccc3)cs2)cc1	nt	nt	nt	73.6	i	i	i	i	i	i	i
COc1ccc(Cc2nc3ccc(C(=O)NCCCSC)cc3o2)cc1OC	i	i	i	77	i	i	i	i	i	i	i
CC(NC(=O)c1cc(COc2ccc(-n3cncn3)cc2)on1)c1ccc(F)cc1 (configuration not stated)	nt	nt	nt	59	i	i	?	i	i	i	i
O=C(Cc1ccccc1)Nc1ccc2c(c1)OC1(CCCC1)O2	i	i	i	75	i	i	i	i	i	i	i
CNC[C@@H]1Oc2c(NC(=O)Nc3c(C)noc3C)cccc2C(=O)N([C@H](C)CO)C[C@H]1C	nt	nt	nt	i	nt	nt	nt	nt	nt	nt	nt
O=C(CCNS(=O)(=O)c1cccs1)N1CCc2ccccc2C1	i	i	i	68	i	i	i	i	i	i	i
COc1ccccc1-c1nnc(-c2ccc(N3CCOCC3)cc2)o1	i	i	i	nt	i	nt	nt	nt	nt	nt	nt
COc1ccc(-c2csc(Nc3ccc(Oc4ccccc4)cc3)n2)cc1	nt	nt	nt	i	i	nt	nt	nt	nt	nt	nt
CCn1c2ccccc2c2cc(NC(=O)N3CCCCC3)ccc21	nt	nt	nt	96	i	i	i	i	i	i	i
Cc1ccccc1S(=O)(=O)NCC[C@H]1CC[C@@H](NC(=O)C2CCC2)[C@H](CO)O1	nt	nt	nt	i	nt	nt	nt	nt	nt	nt	nt
COc1cccc(C(=O)Nc2ccccc2F)c1	i	i	i	i	i	nt	nt	nt	nt	nt	nt
C=CCn1c(-c2ccc(N)cc2)nc2ccccc21	i	i	i	58	i	i	i	i	i	i	i
COc1ccc(NC(=O)N(C)C[C@H]2OCCCC[C@H](C)Oc3ccc(NC(=O)NC(C)C)cc3C(=O)N([C@H](C)CO)C[C@@H]2C)cc1	nt	nt	nt	i	nt	nt	nt	nt	nt	nt	nt
O=C(O)C=C1CCN(c2ncc(C(F)(F)F)cc2Cl)CC1	i	i	i	63.0	i	i	i	i	i	i	i

Screens: PubChem, several laboratories
